Hits are enriched below; roughly 21% of the tested compounds scored in any of these assays.
Pf growth 48h = P. falciparum growth inhibition at 48 hours (one generation). 310,000 tested, 5.9% active. P. falciparum luciferase growth in erythrocytes, 48 h. AID 504832. Potency, µM (titrated, usually from 28.7 µM), for inactives: at the highest dose activity change, negative = inhibition, usual class: inhibitors; active means well fitted inhibition curve with a large enough effect; inconclusive means small, poorly fitted or top-dose-only effect, or another doubt; inactive means no such curve, though single readings can be large or run the other way; further: potency means the concentration at half of the fitted maximal effect; on the % scale 0 is the no-effect control and ±100 the full control effect
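Luminescence readout; reporter = integrated firefly luciferase in P. falciparum. RBC culture at 2% hematocrit, 0.1% parasitemia final, 37 C/5% CO2; decreased signal taken as growth inhibition.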
Shiga toxin inh = inhibitors of Shiga toxin in Vero cells; Vero cells, Shiga toxin protein synthesis inhibition reporter; inhibition, % at 38.7 µM; 290,000 tested, 9.2% active; AID 2315; in the data active means inhibition mostly above about 28%, no sharp cut-off; inactive means mostly below about 43%; further: 0% is about no effect
SARS PLP yeast = inhibitors of SARS-CoV papain-like protease in yeast; Potency, µM (top dose mostly 32.9 µM), inactives show top-dose activity, positive = growth rescue, actives largely listed as activators; 330,000 tested, 0.19% active; AID 485353; S. cerevisiae expressing SARS-CoV PLpro, growth rescue; further: potency means the concentration at half of the fitted maximal effect; 0% is about no effect; nearly all actives have a fitted effect of over 55% in size
CHX counter = counter-screen for Shiga toxin inhibitors: cycloheximide protein synthesis inhibition; cell reporter, cycloheximide protein synthesis inhibition counterscreen; max response, %; 300,000 tested, 12% active; in the data active means max response mostly above about 13%, no sharp cut-off; inactive means mostly below about 14%; further: read at 38.3 µM for the half of the compounds with a filed dose; 0% is about no effect
NS1 function inh = inhibitors of influenza NS1 protein function | 270,000 tested, 0.4% active | Potency, µM (top dose mostly 46.1 µM), without a hit: at the highest dose activity, positive = more growth; further: potency means the concentration at half of the fitted maximal effect; actives are rising curves; nearly all actives have a fitted effect of over 50% in size
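Recovery from NS1-induced slow growth read by OD600 in budding yeast switched to galactose assay medium (pH 6.0, -URA) at 1:100 dilution. Compound 23 nl per well; the matching strain lacking NS1 serves as control.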
Pf growth 96h = P. falciparum growth inhibition at 96 hours; P. falciparum luciferase reporter growth, 96 h; Potency, µM (highest dose often 28.7 µM), for inactives: top-dose activity change, negative = inhibition, actives largely listed as inhibitors; 320,000 tested, 6.9% active; active means well fitted inhibition curve with a large enough effect; inconclusive means small, poorly fitted or top-dose-only effect, or another doubt; inactive means no such curve, though single readings can be large or run the other way; further: potency means the concentration at half of the fitted maximal effect; on the % scale 0 is the no-effect control and ±100 the full control effect
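Infected RBCs, 2% Hct / 0.05% parasitemia final; luciferase-reporter P. falciparum; cpd 96 h, 37 C, 5% CO2; luciferase detection reagent; luminescence.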
* marks the source's active call; other numbers are inactive results; i = inactive; ? = inconclusive; . = not tested or not shown; [ ] = another dose, or the depositor's remark. Unless noted, the call rests on the fitted dose curve.

SMILES | Pf growth 48h | Shiga toxin inh | SARS PLP yeast | CHX counter | NS1 function inh | Pf growth 96h
CCOC(=O)CNC(=O)c1ccccc1 | 3% | 17 | 11% | -5 | 0% | 140%
COc1ccc(NC(=O)c2ccc(C)cc2Cl)c([N+](=O)[O-])c1 | 102% | i | ? | 37* | 7% | 3.7µM*
COc1ccccc1N1CCN(/N=C/C=C\c2ccccc2[N+](=O)[O-])CC1 | -24% | 45* | -4% | 43* | . | ?
CC[C@H](C)[C@@H](C(=O)NCCCCCCCCCCC(=O)N1CCN(C(=O)OC(C)(C)C)CC1)n1cc(CCCCN=C(NC(=O)OC(C)(C)C)NC(=O)OC(C)(C)C)nn1 | 1.2µM* | . | 4% | . | . | 1.9µM*
COCc1nnc(NC(=O)CSCc2ccccc2)s1 | 34% | 2 | 1% | 3 | -3% | 32%
Cc1cc(OCCCn2ccnc2)ccc1C(C)C | ? | 17 | -34% | 10 | -25% | -27%
COc1ccccc1Oc1ccc(N/C=C/C(=O)c2ccc(C)o2)cc1 | -7%[5.75 µM] | 135* | 0% | 25* | . | 15%
COc1ccc(/C=N/NC(=O)Cc2cccs2)cc1 | 91% | 64* | 0% | 62* | -2% | ?
CCOC(=O)c1cnc(-n2nc(C)cc2C)nc1NC | 0% | 29 | -4% | 32* | -31% | -23%[5.75 µM]
O=C1C(Cl)=C(N2CCOCC2)C(=O)N1c1ccc(Br)cc1 | ? | -6 | -1% | -3 | 1% | 12µM*
CN(C)c1ccc(Nc2cc(Cl)ncn2)cc1 | -32% | . | 3% | 42* | 6% | ?
COCCN(CCOC)S(=O)(=O)c1ccc(NC(=O)c2cnccn2)cc1 | 8.3µM* | 9 | 11% | -1 | 26% | 9%
O=C(c1ccc(CNS(=O)(=O)c2ccccc2)cc1)N1CCN(Cc2ccccc2)CC1 | -20% | -23 | 5% | 2 | -8% | .
CC(NC(N)=O)C12CC3CC(CC(C3)C1)C2 (stereo not drawn) | 14% | -12 | 0% | -1 | -7% | -26%
Cc1nn2cc(-c3ccccc3)nc2s1 | 180% | 59 | -1% | 32* | -52% | 14%[5.75 µM]
COc1ccc(NC(=S)N2CCCCCC2)cc1OC | -11% | -1 | 0% | -1 | . | 4%[5.75 µM]
COc1ccc(-c2csc(-c3cccnc3)n2)cc1C | -26% | 90* | -4% | 36 | -28% | ?
CCn1c(=O)n(CC)c2cc(S(=O)(=O)Nc3cc(C)cc(C)c3C#N)ccc21 | ? | -4 | -1% | -5 | 6% | .
O=C(Nc1ccccc1-c1ccccc1)c1cccc([N+](=O)[O-])c1 | ? | 122* | -14% | 31* | -7% | 9.3µM*
CCN1CCCC1CNC(=O)c1ccc2c(c1)NC(=O)/C(=C\c1ccc(OC)c(OC)c1)S2 (stereo not drawn) | 4.7µM* | 0 | 3% | 9 | 4% | ?
COc1ccccc1/C=C/CN1CCC(Oc2cc(C(=O)NC3CC3)ccc2OC)CC1 | 9.3µM* | 10 | 3% | -3 | 3% | 45%
O=c1cc(CCl)[nH]c2nc3ccccc3n12 | -1% | 14 | -1% | -3 | 0% | 45%
COc1ccc(OCC(=O)Nc2ccc(C)cc2)cc1 | 41% | 60* | -11% | 26* | -100% | 64%
Cc1ccc(NC(=O)c2ccc(CN3CCc4ccccc4C3)cc2)cc1 | 16% | 16 | -18% | 3 | -7% | 7%
COC(CN1C(=O)C(=O)/C(=C(/O)c2ccccc2)C1c1ccccn1)OC (stereo not drawn) | 1% | 10 | 1% | 10 | 7% | ?
SMILES | Pf growth 48h | Shiga toxin inh | SARS PLP yeast | CHX counter | NS1 function inh | Pf growth 96h
CCn1c(/C=C2\C(=O)N(C(C)C)c3ccccc32)nc2ccccc2c1=O | 3.7µM* | -9 | -2% | -2 | -6% | ?
COc1ccc2cc(C3CC(c4cccs4)=NN3S(C)(=O)=O)c(Cl)nc2c1 (stereo not drawn) | -9% | 37 | -8% | 24* | ? | ?
CCOC(=O)N1CCN(C(=O)CN(C)S(=O)(=O)c2ccc(Cl)cc2)CC1 | 22% | -5 | 0% | -2 | -2% | ?
COC(=O)[C@@]12CCCN1[C@H](c1ccc(-c3ccccc3)cc1)[C@H]1C(=O)N(C)C(=O)[C@H]12 | 10µM* | . | -6% | . | . | ?
O=C(/C=C/c1ccccc1)Nc1cccnc1 | 98% | 33* | -10% | 28* | -58% | ?
O=C(CSc1nc2ncccc2[nH]1)NC1CCCCC1 | 2% | -5 | -1% | 4 | 7% | 6%
Cc1cc(=O)[nH]c(NCc2ccc(Cl)cc2)n1 | 69% | 11 | 3% | 4 | 9% | 1%
Cc1ccc(N/C=C/C(=O)c2ccco2)c(O)c1 | 111% | 70* | -6% | 60* | 3% | 91%
Oc1ccccc1/C=N/NC(=S)NC1CC2C=CC1C2 (stereo not drawn) | ? | 57* | 0% | 35* | -4% | 0.93µM*
Clc1ccc(CNCC2CCCO2)cc1 (stereo not drawn) | 52% | -8 | -2% | -3 | 12% | 18%
Cc1nc(CC(C)C)cc(C(=O)N2CCCC(CNS(=O)(=O)c3cccs3)C2)n1 (stereo not drawn) | 18% | 7 | 0% | 4 | 2% | 8.3µM*
O=c1nc2n(c3ccccc13)Cc1ccccc1-2 | -13% | -3 | -27% | -1 | 9% | -7%[5.75 µM]
CSC1=C(C#N)C(CC(C)C)C(C(C)=O)=C(C)N1 (stereo not drawn) | ? | -10 | -3% | -1 | -7% | -6%
COc1ccccc1NS(=O)(=O)c1ccc(N/N=C/C=C/c2ccccc2[N+](=O)[O-])c([N+](=O)[O-])c1 | ? | 7 | -1% | -2 | 3% | ?
O=C(O)CC1c2ccccc2C=Cc2ccccc21 | -4% | . | 0% | . | . | 99%
NC1=NC(=O)/C(=C\c2cccnc2)S1 | 8% | -10 | -4% | -1 | . | 9.3µM*
C#CCOC(=O)Nc1cc(C)n(-c2ccccc2)n1 | 0% | -8 | 1% | 1 | -3% | -18%
COc1ccccc1NC(=O)CCCCCN1C(=O)c2cccc([N+](=O)[O-])c2C1=O | 16% | -4 | 1% | -1 | -1% | 67%
O=C(NC(Cc1ccccc1)C(=O)O)NC12CC3CC(CC(C3)C1)C2 (stereo not drawn) | -7% | -6 | 2% | 0 | 29% | ?
Cc1c(C(=O)N/N=C/c2ccc(N3CCOCC3)cc2)nc2ccccn12 | ? | -3 | 2% | -9 | -4% | -2%
CCCC(=O)Nc1ccc(C(=O)NCc2ccccc2Cl)cc1 | 2% | 14 | 4% | 9 | 4% | ?
Cc1ccc(N2C(=O)C(Cl)=C(N3CCOCC3)C2=O)c(C)c1 | 22% | -9 | 5% | -2 | -12% | 24%
O=C(c1cccc(S(=O)(=O)N2CCc3ccccc32)c1)N1CCc2ccccc2C1 | -7% | . | -3% | . | . | 31%
O=C(C1CCCCC1)N1CCN=C1SCc1cccc([N+](=O)[O-])c1 | 50% | 2 | -6% | -7 | . | ?
